In PubChem BioAssay (Tox21):
Values joined by “and” are separate entries in the source; they are usually repeats but may differ in a detail not shown here. Equal entries are not always repeated. Records with an inconclusive call do not appear. A call without a number means that no potency is given here. Where a structure was tested more than once in an assay, its records may differ in their call. Active and inactive are the calls of the source. Unless noted, calls follow the shape of the dose curve; as a rule, active = well fitted curve in the direction sought with a large enough effect in the repeat runs; inconclusive = weak or mixed curves; inactive = no such curve, though single readings can be large; an effect the other way counts as inactive or inconclusive.

Key:
[1] = qHTS assay to identify aromatase inhibitors - cell viability counter screen (AID 743084);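 also: cells stimulated with testosterone during compound exposure; nearly all actives have a fitted effect of over 55% in size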
[2] = target: Aryl hydrocarbon receptor (Homo sapiens) (UniProt P35869); test: qHTS assay to identify small molecule that activate the aryl hydrocarbon receptor (AhR) signaling pathway (AID 743085); also: nearly all actives have a fitted effect of over 15% in size; also: potency is read from the fitted curve at half-maximal effect;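 as to activation: HG2L7.5c1 human HepG2 liver cells with stably integrated DRE-driven firefly reporter; series mostly up to about 70 µM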
How it was run: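 Compounds were tested in HepG2 hepatocellular carcinoma cells harbouring a stably integrated luciferase gene under control of 20 DREs. Increased reporter signal after 24 h treatment at 37C was taken as AhR activation.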

[3] = qHTS assay to identify small molecule that activate the aryl hydrocarbon receptor (AhR) signaling pathway - cell viability counter screen (AID 743086);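 also: HepG2 liver cells carrying the AhR DRE luciferase reporter; series mostly up to about 70 µM; nearly all actives have a fitted effect of over 45% in size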
How it was run: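 HepG2-AhR-luc (HG2L7.5c1) cells, 4000/well, were preincubated 5 h at 37C, exposed to compound in qHTS format for 24 hr at 37C, then given CellTiter-Fluor for 30 min; viability was read as fluorescence in the reporter wells.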

[4] = target: Peroxisome proliferator-activated receptor gamma (Homo sapiens) (UniProt P37231); test: qHTS assay to identify small molecule agonists of the peroxisome proliferator-activated receptor gamma (PPARg) signaling pathway (AID 743094; active = well fitted activation curve with a large enough effect in the signal ratio in the repeat runs, not every such curve was filed as active; the % refers to the signal ratio)
How it was run: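 GeneBLAzer PPARg UAS-bla HEK293H cells carrying a stably integrated beta-lactamase reporter were pre-incubated 5 h at 37C, then exposed to compounds in DMSO for 17 h at 37C; LiveBLAzer B/G FRET substrate was added for 1 h at room temperature and fluorescence read.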

[5] = target: Peroxisome proliferator-activated receptor gamma (Homo sapiens) (UniProt P37231); test: qHTS assay to identify small molecule antagonists of the peroxisome proliferator-activated receptor gamma (PPARg) signaling pathway (AID 743191; calls by dose curve; also: series mostly up to about 63 µM; nearly all actives have a fitted effect of over 30% in size)
How it was run: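 GeneBLAzer PPARg UAS-bla HEK293H cells carrying a UAS-driven beta-lactamase reporter were plated at 3000 cells/well, preincubated 5 h at 37C, then given compound for 17 h at 37C; LiveBLAzer B/G FRET substrate was read after 1 h at room temperature.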

[6] = qHTS assay to identify small molecule antagonists of the peroxisome proliferator-activated receptor gamma (PPARg) signaling pathway - cell viability counter screen (AID 743194); also: nearly all actives have a fitted effect of over 55% in size
How it was run: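 PPARg-UAS-bla HEK293H cells were plated, rested 5 h at 37 C, then treated with compounds plus rosiglitazone (50 nM final) for 17 h at 37 C; viability was then read by CellTiter-Glo luminescence after 30 min at room temperature.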

[7] = qHTS assay for small molecule agonists of the antioxidant response element (ARE) signaling pathway (AID 743202; active = well fitted activation curve with a large enough effect in the signal ratio in the repeat runs, not every such curve was filed as active; the % refers to the signal ratio)
How it was run: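 Compounds delivered in DMSO to ARE-bla HepG2 cells (2,000 cells/well, pre-incubated 5 h) and left 16 h at 37 C. LiveBLAzer B/G FRET substrate then added for 2 h at RT before fluorescence reading.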

[8] = qHTS assay for small molecule agonists of the antioxidant response element (ARE) signaling pathway - cell viability counter screen (AID 743203; calls by dose curve; also: nearly all actives have a fitted effect of over 55% in size)
How it was run: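 CellSensor ARE-bla HepG2 cells, 2,000 per well, rested 5 hrs at 37C/5% CO2, then exposed to compound in DMSO for 16 hrs; viability read as CellTiter-Glo luminescence after 30 min at room temperature, in the reporter wells.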

[9] = qHTS assay for small molecule activators of the heat shock response signaling pathway - cell viability counter screen (AID 743209); also: nearly all actives have a fitted effect of over 50% in size
How it was run: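 CellSensor HSE-bla HeLa cells, plated overnight at 37 C/5% CO2, were exposed to compounds in DMSO for 5 h at 37 C. Viability was then read in the same wells by CellTiter-Glo luminescence after 30 min at room temperature.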

[10] = qHTS assay for small molecule activators of the heat shock response signaling pathway (AID 743210; active = well fitted activation curve with a large enough effect in the signal ratio in the repeat runs, with a control signal flat, not every such curve was filed as active; the % refers to the signal ratio;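 also: HeLa cells with beta-lactamase reporter driven by heat shock elements; series mostly up to about 63 µM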)
How it was run: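 Reporter gene assay: HeLa cells stably bearing an HSE-bla construct, compound treatment 5 h at 37 C, LiveBLAzer substrate 2.5 h at RT, fluorescence intensity.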

[11] = qHTS assay to identify small molecule agonists of the peroxisome proliferator-activated receptor delta (PPARd) signaling pathway - cell viability counter screen (AID 743211); also: nearly all actives have a fitted effect of over 55% in size
How it was run: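 Counter screen for cytotoxicity run in parallel with the PPARd reporter screen. Beta-lactamase reporter HEK293H cells exposed to compounds 17 h; ATP-based CellTiter-Glo luminescence quantified viability.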

[12] = qHTS assay to identify small molecule antagonists of the peroxisome proliferator-activated receptor delta (PPARd) signaling pathway - cell viability counter screen (AID 743213); also: nearly all actives have a fitted effect of over 50% in size
How it was run: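 Luminescence from CellTiter-Glo, added after the bla read and incubated 30 min at room temperature, gives viability of HEK293H PPARd-bla cells exposed to compounds for 17 h at 37 C with 300 nM L165041.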

[13] = target: Peroxisome proliferator-activated receptor delta (Homo sapiens) (UniProt Q03181); test: qHTS assay to identify small molecule antagonists of the peroxisome proliferator-activated receptor delta (PPARd) signaling pathway (AID 743215; active = well fitted inhibition curve with a large enough effect in the signal ratio in the repeat runs, not every such curve was filed as active; the % refers to the signal ratio;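 also: cells stimulated with agonist L165041 at 300 nM final during compound exposure; series mostly up to about 62 µM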)
How it was run: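 PPARd UAS-bla HEK293H cells were pre-incubated 5 h at 37 C, then given test compounds in DMSO plus agonist L165041 (300 nM final). After 17 h at 37 C, beta-lactamase FRET substrate was added; fluorescence read after 2 h at room temperature.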

[14] = target: Bile acid receptor (Homo sapiens) (UniProt Q96RI1); test: qHTS assay to identify small molecule antagonists of the farnesoid-X-receptor (FXR) signaling pathway (AID 743217; active = well fitted inhibition curve with a large enough effect in the signal ratio in the repeat runs, not every such curve was filed as active; the % refers to the signal ratio)
How it was run: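 FXR-UAS-bla HEK 293T cells pre-incubated 5 h at 37 °C, then exposed to compounds with chenodeoxycholic acid (50 uM final) for 16 h at 37 °C. Beta-lactamase reporter read by LiveBLAzer B/G FRET substrate fluorescence after 2 h at room temperature.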

[15] = qHTS assay to identify small molecule agonists of the farnesoid-X-receptor (FXR) signaling pathway - cell viability counter screen (AID 743218); also: nearly all actives have a fitted effect of over 45% in size
How it was run: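 FXR-UAS-bla HEK 293T cells, plated 5 h at 37 C, were exposed to compounds for 16 h at 37 C. CellTiter-Glo was then added to the same wells as the bla readout; luminescence read after 30 min at room temperature.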

[16] = target: Bile acid receptor (Homo sapiens) (UniProt Q96RI1); test: qHTS assay to identify small molecule agonists of the farnesoid-X-receptor (FXR) signaling pathway (AID 743220; active = well fitted activation curve with a large enough effect in the signal ratio in the repeat runs, not every such curve was filed as active; the % refers to the signal ratio)
How it was run: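 Beta-lactamase reporter under UAS control in GeneBLAzer FXR HEK 293T cells (5000/well) measured with LiveBLAzer FRET substrate after 2 h at room temperature. Compound exposure lasted 16 h at 37C.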

[17] = qHTS assay to identify small molecule antagonists of the farnesoid-X-receptor (FXR) signaling pathway - cell viability counter screen (AID 743221; active = well fitted cell-killing curve with a large enough effect in the repeat runs, not every such curve was filed as active; also: nearly all actives have a fitted effect of over 50% in size)
How it was run: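 Multiplexed counter screen: viability of FXR-bla HEK 293T cells under agonist stimulation by chenodeoxycholic acid (50 uM, final) and test compound for 16 h at 37 C, measured by CellTiter-Glo luminescence in the reporter wells.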

[18] = target: Vitamin D3 receptor (Homo sapiens) (UniProt P11473); test: qHTS assay to identify small molecule agonists of the vitamin D receptor (VDR) signaling pathway (AID 743222; calls by dose curve)
How it was run: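 VDR-bla cells were plated 4 h at 37C/5% CO2, then exposed to compounds in DMSO for 16 h. After LiveBLAzer B/G FRET substrate addition and 2 h at room temperature, beta-lactamase reporter fluorescence was read.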

[19] = target: Vitamin D3 receptor (Homo sapiens) (UniProt P11473); test: qHTS assay to identify small molecule antagonists of the vitamin D receptor (VDR) signaling pathway (AID 743223; active = well fitted inhibition curve with a large enough effect in the signal ratio in the repeat runs, not every such curve was filed as active; the % refers to the signal ratio)
How it was run: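 Cells carrying a VDR-driven beta-lactamase reporter (VDR-bla) were co-treated with compound and 3 nM final 1alpha,25-dihydroxyvitamin D3 for 16 h at 37C; reporter activity was measured as FRET substrate fluorescence after 2 h at room temperature.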

[20] = target: Peroxisome proliferator-activated receptor delta (Homo sapiens) (UniProt Q03181); test: qHTS assay to identify small molecule agonists of the peroxisome proliferator-activated receptor delta (PPARd) signaling pathway (AID 743212; calls by dose curve)
How it was run: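 A PPARd-bla HEK293H line with beta-lactamase under an Upstream Activator Sequence is treated with compounds at 37 C. Substrate loading for 2 h at room temperature precedes the fluorescence measurement.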

Aryl hydrocarbon receptor (Homo sapiens), sequence (P35869 whole entry, looked up): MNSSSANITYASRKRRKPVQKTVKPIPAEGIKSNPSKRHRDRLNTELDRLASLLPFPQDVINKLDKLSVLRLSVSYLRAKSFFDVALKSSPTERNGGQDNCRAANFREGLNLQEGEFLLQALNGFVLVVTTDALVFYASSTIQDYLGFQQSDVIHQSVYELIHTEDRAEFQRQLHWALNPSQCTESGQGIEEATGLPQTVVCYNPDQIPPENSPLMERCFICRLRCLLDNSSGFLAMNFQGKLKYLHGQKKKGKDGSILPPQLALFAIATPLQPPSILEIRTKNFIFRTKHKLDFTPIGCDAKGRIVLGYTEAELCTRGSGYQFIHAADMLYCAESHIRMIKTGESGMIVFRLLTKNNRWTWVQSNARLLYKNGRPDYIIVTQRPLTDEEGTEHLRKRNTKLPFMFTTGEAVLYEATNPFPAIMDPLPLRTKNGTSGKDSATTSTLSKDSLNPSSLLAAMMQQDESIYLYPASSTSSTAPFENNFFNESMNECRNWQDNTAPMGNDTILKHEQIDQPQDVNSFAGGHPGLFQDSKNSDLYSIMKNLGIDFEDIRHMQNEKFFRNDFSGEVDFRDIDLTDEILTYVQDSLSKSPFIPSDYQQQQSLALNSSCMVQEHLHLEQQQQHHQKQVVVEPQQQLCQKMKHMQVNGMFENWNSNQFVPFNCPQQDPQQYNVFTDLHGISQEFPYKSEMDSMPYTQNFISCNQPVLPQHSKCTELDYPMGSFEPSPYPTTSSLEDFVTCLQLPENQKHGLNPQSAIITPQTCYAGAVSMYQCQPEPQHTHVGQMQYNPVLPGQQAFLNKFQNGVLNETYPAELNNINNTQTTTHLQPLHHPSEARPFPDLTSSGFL
Vitamin D3 receptor (Homo sapiens), sequence (P11473 whole entry, looked up): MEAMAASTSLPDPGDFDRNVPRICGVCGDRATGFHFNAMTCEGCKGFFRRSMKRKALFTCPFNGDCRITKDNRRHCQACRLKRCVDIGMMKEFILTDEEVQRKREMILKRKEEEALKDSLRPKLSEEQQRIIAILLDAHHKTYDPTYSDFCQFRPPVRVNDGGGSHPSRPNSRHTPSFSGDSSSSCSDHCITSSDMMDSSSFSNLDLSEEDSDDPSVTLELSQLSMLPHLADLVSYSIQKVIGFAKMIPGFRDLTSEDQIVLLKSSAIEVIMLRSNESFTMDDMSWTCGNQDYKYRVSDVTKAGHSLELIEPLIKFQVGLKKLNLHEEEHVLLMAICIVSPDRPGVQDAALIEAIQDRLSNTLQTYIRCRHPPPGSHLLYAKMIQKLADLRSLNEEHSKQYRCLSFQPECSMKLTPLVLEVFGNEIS
Peroxisome proliferator-activated receptor delta (Homo sapiens), sequence (Q03181 whole entry, looked up): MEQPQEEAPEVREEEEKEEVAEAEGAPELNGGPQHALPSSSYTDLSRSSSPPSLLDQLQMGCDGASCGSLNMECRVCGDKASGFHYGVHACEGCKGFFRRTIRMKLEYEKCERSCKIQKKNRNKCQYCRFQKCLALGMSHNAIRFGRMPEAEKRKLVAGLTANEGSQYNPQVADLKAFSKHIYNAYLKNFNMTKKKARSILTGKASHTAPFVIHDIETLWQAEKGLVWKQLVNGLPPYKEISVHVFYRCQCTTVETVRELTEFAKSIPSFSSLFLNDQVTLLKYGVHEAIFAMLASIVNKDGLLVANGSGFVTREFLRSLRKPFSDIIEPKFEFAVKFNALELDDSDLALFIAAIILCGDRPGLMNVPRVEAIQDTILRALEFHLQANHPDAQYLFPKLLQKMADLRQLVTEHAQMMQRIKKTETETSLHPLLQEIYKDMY
Bile acid receptor (Homo sapiens), sequence (Q96RI1 whole entry, looked up): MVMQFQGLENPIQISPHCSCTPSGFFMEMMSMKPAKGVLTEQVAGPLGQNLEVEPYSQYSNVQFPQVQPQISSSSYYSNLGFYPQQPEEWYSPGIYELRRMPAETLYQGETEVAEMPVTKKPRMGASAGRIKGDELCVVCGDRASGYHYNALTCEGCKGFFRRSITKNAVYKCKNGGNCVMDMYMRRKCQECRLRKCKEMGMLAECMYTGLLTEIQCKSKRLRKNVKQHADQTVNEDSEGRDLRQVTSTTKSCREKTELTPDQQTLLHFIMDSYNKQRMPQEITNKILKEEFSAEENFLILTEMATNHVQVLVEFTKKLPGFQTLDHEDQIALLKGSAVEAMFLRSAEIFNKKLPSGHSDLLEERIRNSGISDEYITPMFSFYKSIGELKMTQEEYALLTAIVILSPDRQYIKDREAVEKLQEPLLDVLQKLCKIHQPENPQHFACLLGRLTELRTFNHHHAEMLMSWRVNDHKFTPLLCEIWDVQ
Peroxisome proliferator-activated receptor gamma (Homo sapiens), sequence (P37231 whole entry, looked up): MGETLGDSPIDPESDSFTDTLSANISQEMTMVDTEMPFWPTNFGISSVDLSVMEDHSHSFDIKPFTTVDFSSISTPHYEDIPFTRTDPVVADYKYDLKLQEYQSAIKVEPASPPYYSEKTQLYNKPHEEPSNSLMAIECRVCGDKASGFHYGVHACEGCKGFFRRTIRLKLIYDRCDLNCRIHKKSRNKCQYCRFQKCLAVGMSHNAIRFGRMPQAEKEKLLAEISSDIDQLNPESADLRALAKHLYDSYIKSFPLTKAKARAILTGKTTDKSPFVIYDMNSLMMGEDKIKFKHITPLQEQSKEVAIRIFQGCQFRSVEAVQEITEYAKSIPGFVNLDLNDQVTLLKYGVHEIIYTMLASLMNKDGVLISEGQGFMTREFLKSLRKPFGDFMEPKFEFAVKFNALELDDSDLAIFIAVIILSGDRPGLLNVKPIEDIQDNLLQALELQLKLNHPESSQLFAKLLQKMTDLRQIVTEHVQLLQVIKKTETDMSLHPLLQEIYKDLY

Compound	Potency [1]	Potency [2]	outcome [3]	outcome [4]	outcome [5]	outcome [6]	Potency [7]	outcome [8]	outcome [9]	Potency [10]	outcome [11]	outcome [12]	Potency [13]	outcome [14]	Potency [15]	outcome [16]	Potency [17]	outcome [18]	outcome [19]	outcome [20]
CCCCC(CC)COC(=O)CCCCC(=O)OCC(CC)CCCC (configuration not stated)	inactive	inactive	inactive	inactive	inactive	inactive	inactive	inactive	inactive	inactive	inactive	inactive	inactive	inactive	inactive	inactive	inactive	inactive	inactive	–
O=C(OCCOCCOC(=O)c1ccccc1)c1ccccc1	inactive	inactive	inactive	inactive	inactive	inactive	inactive	inactive	inactive	inactive	inactive	inactive	inactive	inactive	inactive	inactive	inactive	inactive	inactive	–
O=C1CCC(N2C(=O)c3ccccc3C2=O)C(=O)N1 (configuration not stated)	inactive	inactive	inactive	inactive	inactive	inactive	inactive	inactive	inactive	inactive	inactive	inactive	inactive	–	inactive	–	inactive	–	–	inactive
O=S1(=O)CC=CC1	inactive	inactive	inactive	inactive	inactive	inactive	inactive	inactive	inactive	inactive	inactive	inactive	inactive	–	inactive	–	inactive	inactive	inactive	inactive
c1ccc2scnc2c1	inactive	inactive and 19.3 µM (active)	inactive	inactive	inactive	inactive	inactive	inactive	inactive	inactive	inactive	inactive	–	–	inactive	–	inactive	inactive	inactive	inactive
COS(C)(=O)=O	inactive	inactive	inactive	inactive	inactive	inactive	inactive	inactive	inactive	inactive	inactive	–	inactive	–	inactive	–	inactive	inactive	inactive	inactive
CCCCCCOCCO	inactive	inactive	inactive	inactive	inactive	inactive	inactive	inactive	inactive	inactive	inactive	inactive	inactive	–	inactive	–	inactive	inactive	inactive	inactive
O=C(O)CC(C(=O)O)C(CC(=O)O)C(=O)O (configuration not stated)	inactive	inactive	inactive	inactive	inactive	inactive	inactive	inactive	inactive	inactive	inactive	–	inactive	inactive	inactive	inactive	inactive	inactive	inactive	inactive
COc1ccc(NC(C)=O)cc1N	inactive	inactive	inactive	inactive	inactive	inactive	inactive	inactive	inactive	inactive	inactive	inactive	inactive	–	inactive	–	inactive	–	–	inactive
O=C(O)[C@H](O)[C@@H](O)[C@H](O)[C@H](O)CO	inactive	inactive	inactive	inactive	inactive	inactive	inactive	inactive	inactive	inactive	inactive	–	inactive	–	inactive	–	inactive	inactive	inactive	inactive
COc1cc(Cc2cnc(N)nc2N)cc(OC)c1OC	inactive	inactive	inactive	inactive	inactive	inactive	inactive	inactive	inactive	inactive	inactive	inactive	inactive	–	inactive	–	inactive	inactive	inactive	inactive
O=C(O)c1cc(=O)c2c(OCC(O)COc3cccc4oc(C(=O)O)cc(=O)c34)cccc2o1	inactive	inactive	inactive	inactive	inactive	inactive	inactive	inactive	inactive	inactive	inactive	inactive	inactive	–	inactive	–	inactive	–	–	inactive
CC(O)COCC(C)O (configuration not stated)	inactive	inactive	inactive	inactive	inactive	inactive	inactive	inactive	inactive	inactive	inactive	inactive	inactive	inactive	inactive	inactive	inactive	inactive	inactive	inactive
CC(=O)c1ccccc1	inactive	inactive	inactive	inactive	inactive	inactive	inactive	inactive	inactive	inactive	inactive	inactive	inactive	–	inactive	–	inactive	–	–	inactive
C=CCNC(N)=S	inactive	inactive	inactive	inactive	inactive	inactive	inactive	inactive	inactive	inactive	inactive	inactive	inactive	–	inactive	–	inactive	inactive	inactive	inactive
OC[C@H]1O[C@@](CO)(O[C@H]2O[C@H](CO)[C@@H](O)[C@H](O)[C@H]2O)[C@@H](O)[C@@H]1O	inactive	inactive	inactive	inactive	inactive	inactive	inactive	inactive	inactive	inactive	inactive	inactive	inactive	inactive	inactive	inactive	inactive	–	–	inactive
